Source: PubChem BioAssay (EPA / NIEHS)
Inconclusive results are not listed. Some compounds were tested as several samples or in several runs, with calls that do not always agree. Activity calls are given as the source filed them. Rule for the calls, unless noted: active = hit-call score of the fitted dose curve at least 0.9, where 1 is the maximum; inactive = score below 0.9.

Assays:
[1] = target: Transcription factor E2F1 (Homo sapiens) (UniProt Q01094); test: ATG_E2F_CIS: Attagene CIS-FACTORIAL HepG2 Assay for human E2F Transcription Factor 1 (AID 2282935); details: HepG2 Attagene cis-reporter, E2F reporter RNA transcripts; actives raise or lower the signal
Transcription factor E2F1 (Homo sapiens), sequence (Q01094 whole entry, looked up): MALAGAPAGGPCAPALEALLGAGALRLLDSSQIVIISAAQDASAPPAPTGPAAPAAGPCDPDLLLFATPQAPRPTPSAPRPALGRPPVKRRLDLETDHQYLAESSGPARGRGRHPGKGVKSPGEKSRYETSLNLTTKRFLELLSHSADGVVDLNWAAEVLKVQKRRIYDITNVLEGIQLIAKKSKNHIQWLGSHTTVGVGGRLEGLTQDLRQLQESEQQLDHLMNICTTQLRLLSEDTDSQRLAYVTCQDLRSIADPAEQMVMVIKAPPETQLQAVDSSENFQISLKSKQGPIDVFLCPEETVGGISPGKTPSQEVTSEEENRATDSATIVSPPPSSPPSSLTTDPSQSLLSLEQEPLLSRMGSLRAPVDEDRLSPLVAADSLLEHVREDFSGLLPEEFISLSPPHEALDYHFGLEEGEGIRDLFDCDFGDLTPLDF
Outline: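 In this cis-factorial format, endogenous factor activity drives transfected reporters in HepG2; transcripts collected at 24 h are quantified by fluorescence after RT-PCR and capillary separation.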

[2] = ATG_M_61_CIS: Attagene CIS-FACTORIAL HepG2 Assay for M61 Transcription Factor (Internal Marker) (AID 2282937); details: HepG2 Attagene CIS-FACTORIAL M61 internal marker reporter; actives raise or lower the signal
Outline: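 Readout is reporter mRNA by RT-PCR, fluorescent primer extension and capillary electrophoresis, with gain or loss fitted relative to DMSO. Transfected HepG2 cells carrying endogenous-TF-driven cis reporters were exposed to chemicals for 24 hours.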

[3] = ATG_ISRE_CIS: Attagene CIS-FACTORIAL HepG2 Assay for human Interferon Regulatory Factor 1 (IRF1) binding to an Interferon-Stimulated Response Element (ISRE) (AID 2282948); details: HepG2 ISRE cis-reporter (Attagene), mRNA transcription readout; actives raise or lower the signal
Outline: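 Endogenous transcription factor activity read as reporter transcript abundance via RT-PCR and capillary electrophoresis. HepG2 cells transiently transfected, 24 h chemical exposure. Gain or loss fitted against DMSO baseline.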

[4] = target: Hypoxia-inducible factor 1-alpha (Homo sapiens) (UniProt Q16665); test: ATG_HIF1a_CIS: Attagene CIS-FACTORIAL HepG2 Assay for human Hypoxia Inducible Factor 1 (HIF1A) (AID 2282951); details: HepG2 Attagene cis-factorial HIF1a reporter transcription; actives raise or lower the signal
Hypoxia-inducible factor 1-alpha (Homo sapiens), sequence (Q16665 whole entry, looked up): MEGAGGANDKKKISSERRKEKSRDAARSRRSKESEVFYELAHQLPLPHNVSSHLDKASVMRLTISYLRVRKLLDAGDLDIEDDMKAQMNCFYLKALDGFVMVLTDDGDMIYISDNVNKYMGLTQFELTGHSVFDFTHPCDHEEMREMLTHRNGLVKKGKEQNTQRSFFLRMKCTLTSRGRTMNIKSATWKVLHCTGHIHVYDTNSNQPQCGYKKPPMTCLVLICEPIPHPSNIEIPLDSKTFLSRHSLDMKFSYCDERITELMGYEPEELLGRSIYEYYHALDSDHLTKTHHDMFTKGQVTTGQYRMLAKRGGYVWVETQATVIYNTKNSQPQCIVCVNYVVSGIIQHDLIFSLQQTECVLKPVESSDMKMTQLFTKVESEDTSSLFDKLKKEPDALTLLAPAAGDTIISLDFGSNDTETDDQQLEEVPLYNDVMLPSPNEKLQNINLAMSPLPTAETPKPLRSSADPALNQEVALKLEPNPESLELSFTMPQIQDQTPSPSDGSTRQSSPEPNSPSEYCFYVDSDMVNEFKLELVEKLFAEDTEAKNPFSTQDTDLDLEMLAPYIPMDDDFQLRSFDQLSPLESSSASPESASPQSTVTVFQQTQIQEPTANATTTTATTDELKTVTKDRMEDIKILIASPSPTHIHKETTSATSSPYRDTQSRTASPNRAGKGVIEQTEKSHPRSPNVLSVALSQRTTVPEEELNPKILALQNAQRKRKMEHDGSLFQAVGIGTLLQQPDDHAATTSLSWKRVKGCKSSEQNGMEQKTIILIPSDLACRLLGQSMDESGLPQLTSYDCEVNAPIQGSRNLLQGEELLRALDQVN
Outline: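 Activity is fitted in both directions relative to DMSO. Reporter transcripts are read by RT-PCR, fluorescent primer extension and capillary electrophoresis after 24 h chemical treatment. The cells are HepG2 carrying transiently transfected cis-element-driven reporter units responding to endogenous factors.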

[5] = target: Hepatocyte nuclear factor 6 (Homo sapiens) (UniProt Q9UBC0); test: ATG_HNF6_CIS: Attagene CIS-FACTORIAL HepG2 Assay for human Hepatocyte Nuclear Factor 6 (HNF6) (AID 2282952); details: HepG2 Attagene cis-factorial HNF6 reporter transcription; actives raise or lower the signal
Hepatocyte nuclear factor 6 (Homo sapiens), sequence (Q9UBC0 whole entry, looked up): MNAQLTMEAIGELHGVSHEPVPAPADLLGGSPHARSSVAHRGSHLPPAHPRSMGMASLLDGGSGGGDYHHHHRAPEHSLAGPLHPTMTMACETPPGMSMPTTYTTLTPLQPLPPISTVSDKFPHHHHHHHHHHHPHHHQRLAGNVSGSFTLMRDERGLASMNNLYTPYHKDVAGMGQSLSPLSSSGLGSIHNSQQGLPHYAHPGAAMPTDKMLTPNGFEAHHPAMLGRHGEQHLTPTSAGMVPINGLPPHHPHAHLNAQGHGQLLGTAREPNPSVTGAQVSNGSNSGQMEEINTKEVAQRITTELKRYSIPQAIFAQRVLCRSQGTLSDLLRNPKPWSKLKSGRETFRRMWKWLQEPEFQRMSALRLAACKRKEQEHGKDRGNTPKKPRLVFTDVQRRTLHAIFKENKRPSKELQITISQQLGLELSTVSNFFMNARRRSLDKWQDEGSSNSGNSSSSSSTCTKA
Outline: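 Endogenous factor activity read in transiently transfected HepG2 via promoter-regulated reporter transcripts. RNA harvested 24 h post-dosing, reverse-transcribed, PCR-amplified, FAM-labelled, HpaI-digested and resolved by capillary electrophoresis; fitted in both directions against DMSO.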

[6] = target: Heat shock factor protein 1 (Homo sapiens) (UniProt Q00613); test: ATG_HSE_CIS: Attagene CIS-FACTORIAL HepG2 Assay for human Heat Shock Transcription Factor 1 (HSE) (AID 2282953); details: HepG2 HSE cis-reporter, Attagene RNA transcription; actives raise or lower the signal
Heat shock factor protein 1 (Homo sapiens), sequence (Q00613 whole entry, looked up): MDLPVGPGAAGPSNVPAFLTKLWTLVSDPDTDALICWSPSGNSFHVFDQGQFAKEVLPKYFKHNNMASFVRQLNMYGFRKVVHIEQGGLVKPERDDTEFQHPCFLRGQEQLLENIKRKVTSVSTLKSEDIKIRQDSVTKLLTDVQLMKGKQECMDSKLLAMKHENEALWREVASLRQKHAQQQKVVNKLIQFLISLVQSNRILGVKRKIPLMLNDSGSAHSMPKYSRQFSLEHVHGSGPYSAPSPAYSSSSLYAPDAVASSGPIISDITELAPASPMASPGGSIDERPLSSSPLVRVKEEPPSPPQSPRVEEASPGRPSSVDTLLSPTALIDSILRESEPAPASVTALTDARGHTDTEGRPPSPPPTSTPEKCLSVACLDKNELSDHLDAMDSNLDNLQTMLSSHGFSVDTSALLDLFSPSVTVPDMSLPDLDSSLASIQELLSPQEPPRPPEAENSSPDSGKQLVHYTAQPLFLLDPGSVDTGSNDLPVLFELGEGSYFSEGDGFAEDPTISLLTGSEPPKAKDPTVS
Outline: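 Reporter mRNA induction in HepG2 is measured 24 h after dosing, using transiently transfected multiplexed cis-regulated reporter units. Signal comes from capillary electrophoresis of labelled RT-PCR products, with DMSO as negative control.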

[7] = ATG_MRE_CIS: Attagene CIS-FACTORIAL HepG2 Assay for human Metal Responsive Element (MRE) (AID 2282954); details: HepG2 MRE cis-reporter transcription, Attagene multiplex; actives raise or lower the signal
Outline: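 Readout: capillary electrophoresis of 6-FAM-labelled, HpaI-digested RT-PCR reporter products. System: HepG2 cells carrying transient multiplexed cis reporters, dosed 24 h. Analysis: bidirectional fit, DMSO baseline.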

[8] = ATG_PPRE_CIS: Attagene CIS-FACTORIAL HepG2 Assay for human Peroxisome Proliferator-activated Response Element (PPRE) (AID 2282958); details: HepG2 PPRE cis-element reporter, Attagene transcription factor profiling; actives raise or lower the signal
Outline: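 Endogenous PPRE-driven transcription is measured in HepG2 cells carrying transfected multi-reporter constructs. Reporter transcripts are quantified by RT-PCR, HpaI digestion and capillary electrophoresis 24 h after dosing. DMSO baseline, bidirectional fit.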

[9] = ATG_M_06_TRANS: Attagene TRANS-FACTORIAL HepG2 Assay for M06 Transcription Factor (Internal Marker) (AID 2282983; active = hit-call score of the fitted dose curve at least 0.9, where 1 is the maximum;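 note: reporter transcript level by RT-PCR then capillary electrophoresis fluorescence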); details: HepG2 Attagene TRANS M06 internal marker reporter
Outline: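 Background-control reporter readout: after 24 h chemical exposure of transiently transfected HepG2 (GAL4-UAS reporter units), mRNA quantified by RT-PCR with fluorescent labeling and capillary electrophoresis. Gain-of-signal fitting against DMSO baseline.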

[10] = target: Nuclear receptor subfamily 4 group A member 2 (Homo sapiens) (UniProt P43354); test: ATG_NURR1_TRANS: Attagene TRANS-FACTORIAL HepG2 Assay for human Nuclear Receptor Related Protein 1 (NURR1) (AID 2282985; active = hit-call score of the fitted dose curve at least 0.9, where 1 is the maximum); details: HepG2 Attagene TRANS reporter, mRNA readout
Nuclear receptor subfamily 4 group A member 2 (Homo sapiens), sequence (P43354 whole entry, looked up, the tested form may be a part): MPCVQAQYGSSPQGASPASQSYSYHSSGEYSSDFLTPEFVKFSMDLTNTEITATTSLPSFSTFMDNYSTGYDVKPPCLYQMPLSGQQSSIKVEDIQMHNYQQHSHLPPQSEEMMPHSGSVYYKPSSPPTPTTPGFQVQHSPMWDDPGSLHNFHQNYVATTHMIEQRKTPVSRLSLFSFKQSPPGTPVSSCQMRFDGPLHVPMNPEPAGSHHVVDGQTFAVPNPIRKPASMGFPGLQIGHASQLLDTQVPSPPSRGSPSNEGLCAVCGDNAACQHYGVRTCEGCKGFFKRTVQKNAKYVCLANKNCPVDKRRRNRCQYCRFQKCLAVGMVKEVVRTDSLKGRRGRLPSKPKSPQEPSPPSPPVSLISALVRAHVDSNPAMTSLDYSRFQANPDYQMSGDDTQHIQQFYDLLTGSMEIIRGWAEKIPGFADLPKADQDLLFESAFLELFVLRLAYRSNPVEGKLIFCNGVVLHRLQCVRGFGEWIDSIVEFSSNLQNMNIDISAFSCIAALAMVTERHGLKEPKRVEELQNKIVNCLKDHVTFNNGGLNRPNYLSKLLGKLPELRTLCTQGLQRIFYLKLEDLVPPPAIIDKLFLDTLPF
Outline: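 Chimeric NR-Gal4 proteins were expressed in human HepG2 cells bearing GAL4-UAS reporter units, and induced reporter mRNA was quantified 24 h post-dosing by RT-PCR and capillary electrophoresis.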

[11] = target: Transcriptional activator Myb (Homo sapiens) (UniProt P10242); test: ATG_Myb_CIS: Attagene CIS-FACTORIAL HepG2 Assay for human Myeloblastosis (Myb) Proto-Oncogene Transcription Factor (AID 2282986); details: HepG2 Attagene CIS-FACTORIAL Myb reporter transcription; actives raise or lower the signal
Transcriptional activator Myb (Homo sapiens), sequence (P10242 whole entry, looked up): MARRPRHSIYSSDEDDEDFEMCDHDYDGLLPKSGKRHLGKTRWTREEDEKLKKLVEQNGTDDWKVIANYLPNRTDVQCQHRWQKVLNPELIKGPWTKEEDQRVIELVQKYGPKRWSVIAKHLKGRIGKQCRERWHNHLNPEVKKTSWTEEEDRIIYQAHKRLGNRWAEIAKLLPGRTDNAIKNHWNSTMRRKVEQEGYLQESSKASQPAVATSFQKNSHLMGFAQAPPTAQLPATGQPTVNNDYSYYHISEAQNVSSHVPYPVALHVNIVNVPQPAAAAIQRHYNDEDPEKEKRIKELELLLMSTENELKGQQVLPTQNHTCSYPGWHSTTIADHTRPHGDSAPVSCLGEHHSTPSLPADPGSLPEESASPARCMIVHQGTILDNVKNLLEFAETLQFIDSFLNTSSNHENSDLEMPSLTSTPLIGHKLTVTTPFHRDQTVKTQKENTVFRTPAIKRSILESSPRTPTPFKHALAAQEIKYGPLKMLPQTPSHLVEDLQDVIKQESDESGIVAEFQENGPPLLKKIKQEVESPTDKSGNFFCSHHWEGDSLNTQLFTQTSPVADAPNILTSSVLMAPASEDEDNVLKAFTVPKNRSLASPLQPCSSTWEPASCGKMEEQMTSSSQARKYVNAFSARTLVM
Outline: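 Reporter mRNA is quantified by RT-PCR and capillary electrophoresis 24 h after dosing HepG2 cells transfected with cis-regulated reporter units, which track endogenous transcription factor activity. Gain and loss of signal are fitted versus DMSO baseline.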

[12] = ATG_TCF_b_cat_CIS: Attagene CIS-FACTORIAL HepG2 Assay for human T-Cell-Factor with beta-catenin (TCF/b-cat) (AID 2282965); details: HepG2 TCF/beta-catenin cis-reporter transcription, actives raise or lower the signal
Outline: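 HepG2 cells transiently transfected with multiple cis-promoter-regulated reporter transcription units, so endogenous transcription factor activity is measured. Reporter mRNA read 24 hours after dosing by RT-PCR, fluorescent labelling and capillary electrophoresis; bidirectional fitting against DMSO.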

[13] = target: Retinoic acid receptor RXR-alpha (Homo sapiens) (UniProt P19793); test: ATG_RXRa_TRANS: Attagene TRANS-FACTORIAL HepG2 Assay for human Retinoid X Receptor alpha (RXRa) (AID 2283012; active = hit-call score of the fitted dose curve at least 0.9, where 1 is the maximum)
Retinoic acid receptor RXR-alpha (Homo sapiens), sequence (P19793 whole entry, looked up, the tested form may be a part): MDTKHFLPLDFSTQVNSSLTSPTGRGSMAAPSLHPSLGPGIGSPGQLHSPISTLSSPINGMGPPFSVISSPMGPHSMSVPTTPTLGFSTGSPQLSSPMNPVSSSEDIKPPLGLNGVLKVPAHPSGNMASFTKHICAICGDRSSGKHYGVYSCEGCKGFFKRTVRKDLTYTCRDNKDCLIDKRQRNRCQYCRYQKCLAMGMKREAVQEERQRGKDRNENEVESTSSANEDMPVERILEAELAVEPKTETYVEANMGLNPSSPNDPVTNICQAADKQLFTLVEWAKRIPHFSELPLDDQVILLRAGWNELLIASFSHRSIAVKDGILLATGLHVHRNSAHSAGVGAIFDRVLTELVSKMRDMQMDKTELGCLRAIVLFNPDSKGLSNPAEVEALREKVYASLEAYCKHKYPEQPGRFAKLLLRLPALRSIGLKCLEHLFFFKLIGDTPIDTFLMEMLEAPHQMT
Outline: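 Chimeric NR-GAL4 trans-activation in HepG2, 24 h treatment; reporter transcripts quantified by fluorescence on capillary electrophoresis, analysed for upward change from DMSO.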

[14] = ATG_PBREM_CIS: Attagene CIS-FACTORIAL HepG2 Assay for human Phenobarbital-responsive Enhancer Module (PBREM) (AID 2282955); details: HepG2 PBREM cis-reporter, Attagene multiplexed transcription; actives raise or lower the signal
Outline: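 Endogenous transcription factor activity was read from reporter transcripts in transiently transfected human HepG2 liver cells after 24 h dosing. RT-PCR products were fluorescently labelled, HpaI-cut and sized by capillary electrophoresis; activity fitted bidirectionally against DMSO baseline.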

[15] = target: Nuclear respiratory factor 1 (Homo sapiens) (UniProt Q16656); test: ATG_NRF1_CIS: Attagene CIS-FACTORIAL HepG2 Assay for human Nuclear Respiratory Factor 1 (NRF1) Orphan Gene (AID 2282987); details: HepG2 NRF1 cis-element reporter, Attagene multiplex; actives raise or lower the signal
Nuclear respiratory factor 1 (Homo sapiens), sequence (Q16656 whole entry, looked up): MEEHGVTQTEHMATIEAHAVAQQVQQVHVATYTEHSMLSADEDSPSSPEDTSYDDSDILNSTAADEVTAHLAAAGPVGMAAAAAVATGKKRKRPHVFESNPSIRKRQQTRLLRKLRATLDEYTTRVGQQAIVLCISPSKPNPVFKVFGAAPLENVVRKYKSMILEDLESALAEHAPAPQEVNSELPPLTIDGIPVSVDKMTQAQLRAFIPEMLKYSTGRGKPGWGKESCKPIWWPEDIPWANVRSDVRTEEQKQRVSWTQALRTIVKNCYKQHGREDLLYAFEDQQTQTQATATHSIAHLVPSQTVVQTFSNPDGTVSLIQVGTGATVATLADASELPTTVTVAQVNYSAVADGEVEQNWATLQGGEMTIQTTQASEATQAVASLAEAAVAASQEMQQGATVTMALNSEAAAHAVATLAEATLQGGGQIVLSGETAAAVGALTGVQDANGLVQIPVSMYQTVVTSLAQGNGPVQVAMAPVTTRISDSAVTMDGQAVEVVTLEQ
Outline: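 Endogenous NRF1-driven reporter transcription in transfected HepG2 cells after 24 h treatment. Readout: RT-PCR products, 6-FAM labelled and resolved by capillary electrophoresis; changes fitted both directions relative to DMSO.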

[16] = target: Cellular tumor antigen p53 (Homo sapiens) (UniProt P04637); test: TOX21_p53_BLA_p2_ratio: Tox21 HCT-116 p53 Agonism Beta-lactamase Assay, Ratio, Phase 2 (AID 2283592; active = hit-call score of the fitted dose curve at least 0.9, where 1 is the maximum)
Cellular tumor antigen p53 (Homo sapiens), sequence (P04637 whole entry, looked up): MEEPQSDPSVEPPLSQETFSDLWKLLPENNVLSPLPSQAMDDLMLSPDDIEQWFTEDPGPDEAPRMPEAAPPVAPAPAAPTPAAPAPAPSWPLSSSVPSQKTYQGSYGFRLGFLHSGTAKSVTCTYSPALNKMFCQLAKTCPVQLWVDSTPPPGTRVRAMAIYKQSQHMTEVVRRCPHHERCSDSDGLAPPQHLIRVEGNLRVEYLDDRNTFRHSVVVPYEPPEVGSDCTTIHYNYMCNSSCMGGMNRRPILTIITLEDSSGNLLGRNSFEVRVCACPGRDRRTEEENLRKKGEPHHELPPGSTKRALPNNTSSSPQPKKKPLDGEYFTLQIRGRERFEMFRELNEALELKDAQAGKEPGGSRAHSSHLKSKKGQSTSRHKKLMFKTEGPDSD
Outline: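 Read-out is the blue/green (460/530 nm, 405 nm excitation) ratio after 2 h CCF4-AM loading, fitted as gain versus DMSO. Compounds, pinned at 217-fold dilution from DMSO stocks, stayed 16 h on HCT-116 beta-lactamase reporter cells seeded 5 h earlier.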

[17] = target: Cellular tumor antigen p53 (Homo sapiens) (UniProt P04637); test: TOX21_p53_BLA_p3_ratio: Tox21 HCT-116 p53 Agonism Beta-lactamase Assay, Ratio, Phase 3 (AID 2283596; active = hit-call score of the fitted dose curve at least 0.9, where 1 is the maximum)
Outline: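 Cells were seeded at 4000/well, rested 5 h at 37C, then dosed with DMSO compound solutions (217-fold dilution) for 16 h. CCF4-AM substrate was loaded for 2 h at room temperature, and the 460/530 nm emission ratio was fitted for gain of signal versus DMSO.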

[18] = target: Cellular tumor antigen p53 (Homo sapiens) (UniProt P04637); test: TOX21_p53_BLA_p5_ratio: Tox21 HCT-116 p53 Agonism Beta-lactamase Assay, Ratio, Phase 5 (AID 2283599; active = hit-call score of the fitted dose curve at least 0.9, where 1 is the maximum)
Outline: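 HCT-116 cells carrying a p53-inducible beta-lactamase reporter were seeded at 4000 cells/well and dosed after 5 h with compound in DMSO (217-fold dilution). After 16 h at 37C, CCF4-AM substrate was added for 2 h, and the 460/530 nm emission ratio was scored as gain-of-signal versus DMSO.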

[19] = ATG_GRE_CIS: Attagene CIS-FACTORIAL HepG2 Assay for human Glucocorticoid Response Elements (GRE) (AID 2282947); details: HepG2 GRE cis-reporter, Attagene multiplex mRNA; actives raise or lower the signal
Outline: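 HepG2, transient cis-reporter transfection, 24 h. Reporter mRNA: RT-PCR then CE, fluorescence. Fit both directions vs DMSO.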

[20] = target: Cellular tumor antigen p53 (Homo sapiens) (UniProt P04637); test: TOX21_p53_BLA_p4_ratio: Tox21 HCT-116 p53 Agonism Beta-lactamase Assay, Ratio, Phase 4 (AID 2283601; active = hit-call score of the fitted dose curve at least 0.9, where 1 is the maximum)
Outline: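 HCT116 cells carrying an inducible beta-lactamase reporter were plated at 4000 cells/well, rested 5 h, then exposed to compounds in DMSO (217-fold dilution) for 16 h at 37C. CCF4-AM substrate was loaded 2 h at room temperature; 460/530 nm emission ratio scored gain-of-signal versus DMSO.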

Measured: AC50

O=S(=O)(O)OOS(=O)(=O)O
inactive: [1] | [2] | [3] | [4] | [5] | [6] | [7] | [8] | [9] | [10] | [11]

C[N+](C)(C)CC(=O)[O-]
inactive: [1] | [2] | [3] | [5] | [6] | [8] | [12] | [9] | [10] | [11] | [13]

O=C1C=CC(=O)C=C1
inactive: [3] | [14] | [12] | [9] | [10] | [11] | [15] | [13] | [16] | [17] | [18]
active: [17] 71.3 µM

CC(Cc1ccc(C(C)(C)C)cc1)CN1C[C@@H](C)O[C@@H](C)C1 (some centres not stated)
active: [7] 24.2 µM | [14] 12.8 µM | [10] 33.4 µM
not listed: [18]
inactive: all other assays above

O=[N+]([O-])c1cc(C(F)(F)F)c(Cl)c([N+](=O)[O-])c1Cl
active: [3] 5.65 µM | [6] 5.39 µM | [7] 5.11 µM | [16] 13.3 µM | [17] 22.2 µM | [18] 21 µM | [20] 21.9 µM
inactive: [1] | [19] | [4] | [5] | [8] | [9] | [15]
